This is a sample that favours compounds with a hit; in the whole collection about 1.9% have one here.
BaF3 parental: reduces parental Ba/F3 cell viability, JAK2V617F counter-screen. AID 1486. CellTiter-Glo ATP luminescence. hit rate 1.1% among 220,000. inhibition, % at 5.6 µM;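 active = inhibition above a per-campaign cutoff, the mean inhibition of all tested compounds plus 3 SD, cut at about 27% in these data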
IEC-6 cytotox: IEC-6 cytotoxicity, counter-screen for KLF5 inhibitors; luminescence viability; hit rate 0.78% among 290,000; inhibition, % at 5 µM
KLF5 inhibitor: inhibitors of KLF5 expression; DLD-1 KLF5 promoter-luciferase reporter, luminescence; inhibition, % at 5 µM; hit rate 0.23% among 290,000; AID 1700;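 active = inhibition above a per-plate limit of that plate's mean compound inhibition plus 3 SD, cut at about 60% in these data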;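 also: higher means less KLF5 promoter-driven luciferase light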
Ba/F3 V617F tox: lowers viability of Ba/F3 cells expressing EpoR and JAK2V617F | ATP luminescence | inhibition, % at 5.6 µM | hit rate 1.1% among 220,000 | AID 1446;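 active = inhibition above the campaign mean plus 3 SD over all tested compounds, cut at about 24% in these data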;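 also: cytokine-independent growth of Ba/F3 cells driven by EpoR plus mutant JAK2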
APP transl inh: APP translation inhibition; inhibition, % at 2 µM; hit rate 0.82% among 190,000; SH-SY5Y APP 5'UTR-luciferase reporter, luminescence; AID 1285;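 active = inhibition above a set limit, derived from the sample mean plus 3 SD, cut at about 45% in these data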
IEC-6 cytotox cf: confirmation of cytotoxic compounds in rat IEC-6 intestinal epithelial cells | shares compounds with IEC-6 cytotox | IEC-6 rat intestinal epithelial viability, luminescence | inhibition, % at 5 µM | hit rate 63% among 1,900 | AID 1907
Numbers stand for hits; i = inactive; nt = no result shown. Rule as the data show it, unless noted: active = inhibition above about 22%; inactive = the rest.

SMILES	BaF3 parental	IEC-6 cytotox	KLF5 inhibitor	Ba/F3 V617F tox	APP transl inh	IEC-6 cytotox cf
Cc1cccc(OCC(=O)Nc2cc(NC(=O)COc3cccc(C)c3C)cc(C(=O)O)c2)c1C	nt	i	i	nt	nt	nt
Cc1ccccc1NC(=O)c1nc(S(C)(=O)=O)ncc1Cl	nt	39.6	i	nt	nt	i
Cc1ccc(NC(=O)/C=C/c2ccco2)nc1	82	86	i	85	89	57
CCOCCCNC(=O)c1cc(-c2cccnc2)nc2ccc(S(=O)(=O)N3CCC(C)CC3)cc12	nt	24	i	nt	nt	i
COc1cc2c3c(c1)C(C)=CC(C)(C)N3C(=O)C2=O	i	87	i	i	i	44
COc1cccc(NC(=O)CSC2=NN3CCCC(=O)N=C3S2)c1	nt	i	i	nt	nt	nt
Cn1c(=O)c2c(ncn2CCOc2ccc(F)cc2)n(C)c1=O	nt	i	i	nt	nt	nt
Clc1ccc(C2=Nn3c(nnc3-c3n[nH]c4c3CCC4)SC2)cc1	50	32	i	55	89	50
CCC(=O)N1CCc2cc(S(=O)(=O)NCCCN3CCN(Cc4ccccc4)CC3)ccc21	i	i	i	i	i	nt
CCOc1ccccc1NC(=O)Cn1nnc(C(=O)NCc2ccc3c(c2)OCO3)c1N	nt	51	i	nt	nt	28
O=C(NCC(c1cccs1)N1CCOCC1)c1ccc(Cl)s1 (stereo unspecified)	69	72	i	74	61	49
COC(=O)CCS(=O)(=O)c1nc(-c2ccccc2)cc(C(F)(F)F)n1	i	i	i	i	i	nt
O=C(COC(=O)c1ccc(OC(F)F)cc1)NCCCN1CCCC1=O	i	i	i	i	nt	nt
Cc1[nH]c2ccc(C(=O)NCCCN3CCN(C)CC3)cc2c1C	nt	i	i	nt	nt	nt
Cc1ccc(NC(=O)c2cc(-n3cnnc3)ccc2Cl)cc1	i	i	i	i	i	nt
CCOC(=O)/C=C1/N(C)c2ccccc2C1(C)C	i	i	i	i	nt	nt
O=C(c1ccc(Br)cc1)C(CN1CCOCC1)c1ccccc1 (stereo unspecified)	nt	26	i	nt	nt	i
Cc1cccc(NC2=NC3(CCCCC3)N=C(N)N2)c1C	i	i	i	i	i	nt
CCCc1cc(C(=O)Nc2cc(Cl)ccc2O)no1	nt	i	i	nt	nt	nt
COC(=O)c1sccc1NC(=O)CC1C(=O)NCCN1C(=O)c1ccc(F)cc1 (stereo unspecified)	i	i	i	i	nt	nt
O=C(N/N=C/C(Br)=C/c1ccccc1)c1n[nH]c2c1CCC2	92	94	i	92	nt	i
COc1ccc(C(=O)NCC2CCCO2)cc1 (stereo unspecified)	i	i	i	i	i	nt
Cc1ccc(/C=C/c2onc(C)c2S(=O)(=O)N2CCC(C(=O)NC(C)(C)C)CC2)cc1	nt	i	i	nt	nt	nt
Cc1[nH]n(C(N)=S)c(=O)c1N=Nc1cccc(C(F)(F)F)c1	nt	i	i	nt	nt	nt
O=C(/C=C/c1ccco1)Nc1ccccn1	56	28	i	63	i	58
SMILES	BaF3 parental	IEC-6 cytotox	KLF5 inhibitor	Ba/F3 V617F tox	APP transl inh	IEC-6 cytotox cf
COc1ccc2c(COC(=O)c3cccc(S(=O)(=O)NCC(C)C)c3)cc(=O)oc2c1	nt	i	i	nt	nt	nt
O=C(N/N=C/c1ccccc1)c1n[nH]c2c1CCCC2	i	i	i	i	i	nt
COc1ccccc1-n1c(SCC(=O)Nc2ccc(Br)cc2)nc(O)cc1=O	i	i	i	i	nt	nt
Cc1cnc(CNC(=O)c2ccc3oc(C(C)C)nc3c2)[nH]1	nt	i	i	nt	nt	nt
O=C(Oc1cccc(OC(=O)c2ccco2)c1)c1ccco1	nt	i	i	nt	nt	nt
ClC(Cl)(Cl)c1nc2ccccc2n2nncc12	nt	82	i	nt	nt	31
O=C(CSc1cccc[n+]1[O-])c1cc2ccccc2o1	i	25	i	i	i	i
O=C(NC1CCCc2ccccc21)c1ccccc1 (stereo unspecified)	i	i	i	i	i	nt
Cc1ccc(C(=O)c2cc([N+](=O)[O-])ccc2N2CCN(C)CC2)cc1	i	44	i	i	63	38
CN1/C(=C/C=N/n2cnnc2)C(C)(C)c2ccccc21	i	i	i	i	i	nt
O=C(Cc1ccc(-n2cccc2)cc1)NCc1cccs1	79	73	i	83	94	59
COc1cc(-c2noc(C)c2C#Cc2ccsc2)cc(OC)c1OC	nt	83	i	nt	nt	61
CCc1ccc(OCC(=O)NNC(=S)NC(=O)C2CC2)c(Br)c1	nt	30	i	nt	nt	i
COc1ccc(/C=C(\NC(=O)c2ccccc2)C(=O)NCCN2CCOCC2)cc1	nt	i	i	nt	nt	nt
Cc1cccc(CS(=O)(=O)c2ncc(Cl)c(C(=O)NCc3ccc4c(c3)OCO4)n2)c1	nt	31	i	nt	nt	33
CCc1ccc(C(=O)C(C)OC(=O)Cc2n[nH]c(=O)c3ccccc23)cc1 (stereo unspecified)	nt	25	i	nt	nt	i
COc1ccc(N2C(=O)c3ccccc3C2=O)cc1	i	i	i	i	i	nt
C/C(=N\Nc1nc(-c2ccccn2)nc2ccccc12)c1ccc(F)cc1	i	i	i	i	nt	nt
Cc1ccc(-c2csc3ncnc(Sc4nnc(CN5CCCCCC5=O)o4)c23)cc1	i	36	i	i	i	30
CCCCNc1ncnc2c1cnn2-c1ccccc1	66	38	i	64	i	29
COc1ccc(/C=N/NC(=O)c2cccc(NC(=O)c3ccccc3Cl)c2)cc1	nt	72	i	nt	nt	50
CCCOc1ccc(S(=O)(=O)n2cc(F)c(=O)[nH]c2=O)cc1	nt	44	i	nt	nt	i
Cc1cccc(NC(=O)CN2C(=O)CCS(=O)(=O)c3ccccc32)c1C	nt	i	i	nt	nt	nt
Cc1ccc2c(c1)sc(-c1ccc(N(C)C)cc1)[n+]2C	nt	44	i	nt	nt	30
CCc1cc(C(=O)N/N=C/c2ccc(OC)cc2)c2ccccc2n1	nt	30	i	nt	nt	i
SMILES	BaF3 parental	IEC-6 cytotox	KLF5 inhibitor	Ba/F3 V617F tox	APP transl inh	IEC-6 cytotox cf
CCCNS(=O)(=O)c1cccc(C(=O)OCc2cc(=O)oc3cc(OC)ccc23)c1	nt	62	i	nt	nt	i
COc1cccc(N2CC(O)=C(c3nc4ccccc4s3)C2=N)c1	80.9	78.9	i	75.6	88.5	57.3
CCOc1c(Cl)cc(/C=N/NC(N)=S)cc1OC	i	i	i	i	i	nt
COC1=C(Nc2ccc(O)cc2)C(=O)c2ccccc2C1=O	i	i	i	i	i	nt
Cc1ccc(S(=O)(=O)N2CCN(C(=O)CCC(=O)NCc3ccc(F)cc3)CC2)cc1	i	i	i	i	i	nt
O=C(O)c1cc(-c2ccccc2)on1	i	i	i	i	i	nt
Cc1ccc(NC(=S)NCCC2=CCCCC2)cc1	i	i	i	i	i	nt
CCC1=Nc2cc(C(=O)NCCCOC)ccc2Sc2ccccc21	79	88	i	77	95	60
O=C1C(Cl)=C(Nc2ccc(O)cc2)C(=O)c2ccccc21	59	102	i	39	nt	56
O=C(c1ccco1)N1N=C(c2ccc(Cl)cc2)CC1(O)C(F)(F)F (stereo unspecified)	i	i	i	i	i	nt
CC(C)CCOc1cccc(OCC(=O)Nc2ccncc2)c1	nt	i	i	nt	nt	nt
